Results filed as inconclusive are left out. Calls of active or inactive are those of the source. The calls were made as follows, unless noted: active = hit-call score of the fitted dose curve at least 0.9, where 1 is the maximum; inactive = score below 0.9.
Experiments:
[1] = CCTE_Harrill_HTTr_Viability_DMEM_12hr: (Pilot) CCTE's 12-hour Cell Viability Assessment for the High-Throughput Transcriptomics (HTTr) Platform, in MCF-7 cells cultured in DMEM + 10% fetal bovine serum, Harrill Lab (AID 2283974)
In short: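 MCF-7 cells in DMEM + 10% FBS exposed 12 h to an eight-point dilution series; membrane integrity scored by propidium iodide exclusion with high-content imaging, bidirectional fitting versus DMSO.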

[2] = CCTE_Harrill_HTTr_Viability_DMEM_24hr: (Pilot) CCTE's 24-hour Cell Viability Assessment for the High-Throughput Transcriptomics (HTTr) Platform, in MCF-7 cells cultured in DMEM + 10% fetal bovine serum, Harrill Lab (AID 2283975)
In short: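 MCF-7 cells in DMEM with 10% FBS exposed for 24 hours to an eight-point dilution series. Membrane integrity by propidium iodide exclusion with high content imaging; bidirectional fit against DMSO.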

[3] = CCTE_Harrill_HTTr_Viability_PRF_DMEM_6hr: (Pilot) CCTE's 6-hour Cell Viability Assessment for the High-Throughput Transcriptomics (HTTr) Platform, in MCF-7 cells cultured phenol red-free DMEM + 10% charcoal-stripped fetal bovine serum, Harrill Lab (AID 2283976)
In short: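 MCF-7 cells in phenol red-free DMEM with 10% charcoal-stripped FBS exposed 6 hours to an eight-point dilution series. Propidium iodide exclusion imaged; curves fitted bidirectionally against DMSO.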

[4] = CCTE_Harrill_HTTr_Viability_PRF_DMEM_12hr: (Pilot) CCTE's 12-hour Cell Viability Assessment for the High-Throughput Transcriptomics (HTTr) Platform, in MCF-7 cells cultured in phenol red-free DMEM + 10% charcoal-stripped fetal bovine serum, Harrill Lab (AID 2283977)
In short: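 MCF-7 cells in phenol red-free DMEM with 10% charcoal-stripped FBS exposed 12 hours to an eight-point dilution series. Viability assessed by high-content imaging of propidium iodide exclusion; bidirectional fit versus DMSO.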

[5] = CCTE_Harrill_HTTr_Viability_PRF_DMEM_24hr: (Pilot) CCTE's 24-hour Cell Viability Assessment for the High-Throughput Transcriptomics (HTTr) Platform, in MCF-7 cells cultured in phenol red-free DMEM + 10% charcoal-stripped fetal bovine serum, Harrill Lab (AID 2283980)
In short: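 MCF-7 cells in phenol red-free DMEM with 10% charcoal-stripped FBS, eight-point dilution series, 24 h exposure. Membrane integrity by propidium iodide exclusion with high content imaging; bidirectional fit vs DMSO.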

[6] = CCTE_Harrill_HTTr_Apoptosis_DMEM_6hr: (Pilot) CCTE's 6-hour Apoptosis Assessment for the High-Throughput Transcriptomics (HTTr) Platform, in MCF-7 cells cultured in DMEM + 10% fetal bovine serum, Harrill Lab (AID 2283981)
In short: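 Caspase-3/7 activation read by high content imaging with CellEvent Caspase 3/7 Green in MCF-7 cells (DMEM + 10% FBS), 6 h after dosing; eight-point dilution series. Bidirectional fitting relative to DMSO baseline.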

[7] = CCTE_Harrill_HTTr_Apoptosis_DMEM_12hr: (Pilot) CCTE's 12-hour Apoptosis Assessment for the High-Throughput Transcriptomics (HTTr) Platform, in MCF-7 cells cultured in DMEM + 10% fetal bovine serum, Harrill Lab (AID 2283982)
Source text: This is a cell-based assay that evaluates apoptosis using high content imaging to evaluate activation of caspase-3/7 using the CellEvent Caspase 3/7 Green detection reagent in 384-well format.One of seven assay components measured from the CCTE_Harrill_HTTr_Apoptosis assay. This was part of a pilot experiment. This is a cell-based assay that evaluates apoptosis in MCF-7 cells cultured in DMEM + 10% fetal bovine serum. High content imaging is used to evaluate activation of caspase-3/7 using the CellEvent Caspase 3/7 Green detection reagent. Measurements are taken at 12 hours after chemical dosing in 384-well format.The assay component endpoint CCTE_Harrill_HTTr_Apoptosis_DMEM_12hr was analyzed with bidirectional fitting relation to DMSO as the negative control and baseline of activity. Using a type of viability reporter, gain-of-signal activity can be used to evaluate activation of caspase-3/7 using the CellEvent Caspase 3/7 Green detection reagent to understand changes in apoptosis. To generalize the intended target to other relatable targets, this assay endpoint is annotated to cell cycle, where the subfamily is apoptosis.
Chemicals were tested in MCF7 cells in an eight point dilution series with a twelve hour exposure duration.

[8] = CCTE_Harrill_HTTr_Apoptosis_DMEM_24hr: (Pilot) CCTE's 24-hour Apoptosis Assessment for the High-Throughput Transcriptomics (HTTr) Platform, in MCF-7 cells cultured in DMEM + 10% fetal bovine serum, Harrill Lab (AID 2283983)
In short: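 MCF-7 cells in DMEM + 10% FBS, eight-point dilution series, 24 h exposure. Caspase-3/7 activation imaged by high-content imaging with CellEvent Caspase 3/7 Green. Bidirectional curve fitting against DMSO baseline.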

[9] = CCTE_Harrill_HTTr_Apoptosis_PRF_DMEM_6hr: (Pilot) CCTE's 6-hour Apoptosis Assessment for the High-Throughput Transcriptomics (HTTr) Platform, in MCF-7 cells cultured phenol red-free DMEM + 10% charcoal-stripped fetal bovine serum, Harrill Lab (AID 2283984)
In short: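 MCF-7 cells in phenol red-free DMEM + 10% charcoal-stripped FBS, eight-point dilution series, 6 h exposure. Caspase-3/7 activation imaged by high-content imaging with CellEvent Caspase 3/7 Green; bidirectional fit versus DMSO baseline.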

[10] = TOX21_TR_RXR_BLA_Antagonist_Followup_viability: Viability Assessment in the Tox21 Thyroid Hormone Receptor beta Retinoid X Receptor alpha (RXRa) Antagonism Beta-lactamase (BLA) Follow-Up Assay (AID 2283979; active = hit-call score of the fitted dose curve at least 0.9, where 1 is the maximum)
In short: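 Follow-up compounds (11 concentrations, triplicate) were incubated 16 h at 37C/5% CO2 with HEK293T RXRa-bla cells seeded at 2,500/well in charcoal-stripped-serum medium. ATP content by CellTiter-Glo luminescence gave viability; curves fitted in both directions against DMSO.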

Measured: outcome

CCOC(=O)C(C)(C)Oc1ccc(Cl)cc1
not listed: [10]
inactive: all other assays above

Nc1nc(N)c2nc(CNc3ccc(C(=O)N[C@@H](CCC(=O)O)C(=O)O)cc3)cnc2n1
inactive: [10]

O=c1[nH]cc(F)c(=O)[nH]1
inactive: [10]

From PubChem BioAssay (EPA / NIEHS)
